# Bioassay records (PubChem)
# KCNQ2 block: rat KCNQ2 potassium channel inhibitors, primary screen, cell-based, CHO-K1, FluxOR thallium flux, B-score; Potassium voltage-gated channel subfamily KQT member 2 (Rattus norvegicus), O88943; AID 2156, 2009; hit rate 1.1% among 310,000; B-score at 10 µM; 20 min; stronger effect = lower value;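 active means fluorescence ratio B-score at most minus 3 library SDs, with starting brightness B-score within 2 library SDs, cut at about -5.5 in these data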
# KCNQ2 enhance: potentiators of rat KCNQ2 potassium channel | AID 2239, 2010 | hit rate 0.54% among 310,000 | CHO-K1 KCNQ2, FluxOR thallium flux fluorescence; stronger effect = higher value | B-score at 10 µM | Potassium voltage-gated channel subfamily KQT member 2 (Rattus norvegicus), O88943;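 active means fluorescence ratio B-score at least 3 SD of library B-scores, with initial fluorescence B-score within 3 of them, cut at about 5.3 in these data; same plate scores as AID 2156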;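 further: B-score of peak minus minimum over baseline fluorescence ratio after K+ and Tl+ stimulus; positive B-score means potentiation of KCNQ2 with more thallium influx and brighter signal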
# Kir21 confirm: mouse Kir2.1 channel blockers, retest, confirmation, cell-based, FluxOR thallium flux, duplicate. shares compounds with KCNQ2 enhance. Kir2.1-expressing cells, FluxOR thallium flux fluorescence; stronger effect = lower value. Tl flux remaining, % of negative control (stronger effect = lower value), % at 10 µM. hit rate 41% among 2,300;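 active means Primary-screen hit whose thallium flux fell at least 3 control SD below untreated wells in both duplicates, with normal baseline fluorescence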;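 further: 0% = blank wells without stimulus and 100% = stimulated no-compound controls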
# HEK293 ctr: parental HEK293 activity in Kir2.1 inhibitor counter-screen; shares compounds with KCNQ2 enhance; parental HEK293 cells, FluxOR thallium flux fluorescence; 0% = unstimulated blank wells; FluxOR signal as % of negative control (100 = no effect), % at 10 µM; hit rate 19% among 2,300; AID 2105;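 active means dye signal at least 3 control SD above or below untreated wells in both duplicates, raw fluorescence within 3, either direction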;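 further: percent is based on the flux ratio of peak minus minimum fluorescence over baseline F0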
# CHO-K1 Tl ctr: nonspecific thallium flux increase in parental CHO-K1, confirmation, counter-screen for KCNQ2 potentiator project, cell-based, FluxOR thallium flux, duplicate; shares compounds with KCNQ2 enhance; parental CHO-K1 cells, FluxOR thallium flux fluorescence; zero = vehicle mean+3SD, 100% = vehicle-minus-blank window; activity increase over 3SD of controls, % at 10 µM; hit rate 43% among 1,200; AID 2282, 2010;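 active means signal rise of at least 3 SD above the untreated control mean, in both duplicate wells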;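 further: counter screen of KCNQ2 potentiator hits so any rise reflects channel-independent effects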
# KCNQ1 pot spec: human KCNQ1 channel potentiation off-target, confirmation, selectivity assay for KCNQ2 potentiator project, cell-based, CHO, FluxOR thallium flux; shares compounds with KCNQ2 enhance; CHO KCNQ1 stable, FluxOR thallium flux fluorescence; beyond 3SD, as % of vehicle-control signal; activation over 3SD threshold, % at 10 µM; hit rate 28% among 1,200;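 active means fluorescence ratio rise of at least 3 SD of vehicle wells above their mean, in both replicate wells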;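 further: 0% = vehicle mean plus 3 SD and 100% = vehicle minus unstimulated blank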
# Target sequence (P51787 whole entry, looked up): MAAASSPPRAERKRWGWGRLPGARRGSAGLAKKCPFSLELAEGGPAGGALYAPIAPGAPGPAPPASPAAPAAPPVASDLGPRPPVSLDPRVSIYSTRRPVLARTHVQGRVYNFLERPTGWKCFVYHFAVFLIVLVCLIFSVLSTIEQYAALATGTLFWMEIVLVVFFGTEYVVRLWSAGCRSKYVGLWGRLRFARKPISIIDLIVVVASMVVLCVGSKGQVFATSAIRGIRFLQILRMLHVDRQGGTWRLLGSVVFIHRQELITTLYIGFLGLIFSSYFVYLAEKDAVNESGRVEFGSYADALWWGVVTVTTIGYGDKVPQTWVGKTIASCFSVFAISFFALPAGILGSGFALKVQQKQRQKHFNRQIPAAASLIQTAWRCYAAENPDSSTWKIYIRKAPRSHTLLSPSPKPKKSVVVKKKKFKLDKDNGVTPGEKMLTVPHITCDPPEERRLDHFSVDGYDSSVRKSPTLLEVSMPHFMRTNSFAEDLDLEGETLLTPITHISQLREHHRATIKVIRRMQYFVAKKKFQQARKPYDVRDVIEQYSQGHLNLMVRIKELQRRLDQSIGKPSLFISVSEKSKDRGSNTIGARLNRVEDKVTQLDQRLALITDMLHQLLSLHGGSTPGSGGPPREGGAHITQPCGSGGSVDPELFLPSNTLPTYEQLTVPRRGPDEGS
# KCNQ2 pot conf: rat KCNQ2 channel potentiators, confirmation, cell-based, CHO, FluxOR thallium flux, duplicate; CHO-KCNQ2 cells, FluxOR thallium flux fluorescence; hit rate 68% among 1,200; potentiation, less the hit threshold, % at 10 µM; shares compounds with KCNQ2 enhance;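 active means fluorescence ratio rising 3 SD or more over the vehicle control mean in both replicates, plus primary screen hit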;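 further: peak minus minimum thallium fluorescence divided by baseline after K/Tl stimulus; 0% = vehicle mean plus 3 SD and 100% = vehicle minus unstimulated blank difference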
# Kir21 spec: mouse Kir2.1 channel activation off-target, confirmation, selectivity assay for KCNQ2 potentiator project, cell-based, HEK293, FluxOR thallium flux; shares compounds with KCNQ2 enhance; HEK293 Kir2.1, FluxOR thallium flux fluorescence; activity over 3SD threshold, % at 10 µM; hit rate 2% among 1,200;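 active means fluorescence ratio rise of at least 3 SD above the vehicle-control mean, seen in both replicates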;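 further: 0% = vehicle mean plus 3 SD and 100% = vehicle minus no-stimulus blank window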
# KCNQ2 W236L MoA: potentiators of retigabine-insensitive KCNQ2 W236L, mechanism study for KCNQ2 potentiator project, cell-based, rat KCNQ2 W236L, CHO, automated patch clamp; shares compounds with KCNQ2 enhance; automated patch clamp current; current increase over 3SD of negative controls (%), stronger effect = higher value, % at 25 µM; hit rate 10% among 940;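 active means current increase at least 3 SD of the untreated controls above them in both duplicate recordings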
# * marks the source's active call; other numbers are inactive results; i = inactive; nt = no result shown. An excerpt weighted towards active compounds, which were near 1.6% of everything screened.
SMILES,KCNQ2 block,KCNQ2 enhance,Kir21 confirm,HEK293 ctr,others
CCCCCCCCCCCC1=C(O)C(=O)C=C(O)C1=O,i,0.01,nt,nt,
COc1ccc(C(C(=O)NC2CCCC2)N(C(=O)c2snc(-c3ccc(F)cc3)c2N)c2ccc(F)cc2)cc1 (stereo not given),i,nt,nt,nt,
c1ccc(-c2cc3c(N4CCN(c5ncccn5)CC4)ncnc3s2)cc1,i,nt,nt,nt,
COCCOC(=O)c1c(NC(=O)COC(=O)Cc2cccc(OC)c2)sc(C(N)=O)c1C,i,nt,nt,nt,
O=C(CCCCCNC(=O)N1CCn2c1nc1ccccc12)N[C@H](Cc1ccccc1)C(=O)O,i,0.55,nt,nt,
COc1cc(Cl)c(C)cc1NC(=O)CC1CCCC1,i,5.8*,i,i,CHO-K1 Tl ctr=-9;KCNQ1 pot spec=-18;KCNQ2 pot conf=24*;Kir21 spec=-32;KCNQ2 W236L MoA=i
CCOc1ccccc1C(=O)NC(C)c1ccc2c(c1)OCO2 (stereo not given),i,2.7,nt,nt,
O=C(NCc1ccc2c(c1)OCO2)NC1CCCCC1,i,5.7*,i,i,CHO-K1 Tl ctr=38*;KCNQ1 pot spec=-10;KCNQ2 pot conf=-19;Kir21 spec=-23
CCN(CC)CCOC(=O)C(Cc1ccco1)Cc1cccc2ccccc12 (stereo not given),i,nt,36%*,i,
CCCCCCCCCOC(=O)C(CC(=O)O)N1CCOCC1 (stereo not given),i,nt,nt,nt,
CCOC(=O)c1ccccc1-c1cn2cc(Cl)ccc2n1,i,0.07,nt,nt,
COc1ccc(C(=O)Nc2ccnc(-c3cccnc3)n2)cc1,i,5.3*,i,i,CHO-K1 Tl ctr=-4;KCNQ1 pot spec=-16;KCNQ2 pot conf=-6;Kir21 spec=-16
CCCOc1ccc(C2=CSC3=NCCN23)cc1[N+](=O)[O-],i,0.46,nt,nt,
COc1cccc(NC(=S)N2CCC(NC(=O)c3ccco3)CC2)c1,i,0.03,nt,nt,
CC1CC(C)CN(C(=O)c2cc(-c3ccncc3)nc3ccccc23)C1 (stereo not given),i,nt,nt,nt,
Cc1cccc(-n2c(=S)[nH]c3sc4c(c3c2=O)CCc2ccccc2-4)c1,i,5.6*,i,196%*,CHO-K1 Tl ctr=-11;KCNQ1 pot spec=-26;KCNQ2 pot conf=-10;Kir21 spec=-25;KCNQ2 W236L MoA=i
CCSc1nc2ccccc2c(=O)n1C1CCOC(C)(C)C1 (stereo not given),i,nt,nt,nt,
CCC(C)c1ccc(NC(=O)C2CC3CCC2C3)cc1 (stereo not given),i,26*,i,i,CHO-K1 Tl ctr=7.5*;KCNQ1 pot spec=-3;KCNQ2 pot conf=105*;Kir21 spec=-39;KCNQ2 W236L MoA=i
O=C(Oc1ccc(C(=S)N2CCOCC2)cc1)c1ccccc1F,i,0.17,71%*,i,
CCn1cc(/C=N/NC(=O)c2ccc3c(c2)OCO3)c(C)n1,i,6.3*,i,i,CHO-K1 Tl ctr=-12;KCNQ1 pot spec=-25;KCNQ2 pot conf=-20;Kir21 spec=-39
CC1=C(C(=O)NC(C)c2ccccc2)C2(CCC(C)CC2)OC1=O (stereo not given),i,nt,nt,nt,
CC(C)c1nc(SCC(=O)c2ccc(F)cc2)c2ccccc2n1,i,11*,i,i,CHO-K1 Tl ctr=-9;KCNQ1 pot spec=-4;KCNQ2 pot conf=36*;Kir21 spec=-40;KCNQ2 W236L MoA=i
CCc1nc(C)c(C(=O)N2CCCC(C(=O)Nc3cccc(-c4cccc(C)c4)c3)C2)o1 (stereo not given),i,0.91,nt,nt,
CC(C(=O)NCCSCc1cccc(Cl)c1)N(c1ccccc1)S(C)(=O)=O (stereo not given),i,1.9,nt,nt,
CC(OC(=O)c1nc(Cl)ccc1Cl)C(=O)Nc1ccccc1F (stereo not given),i,nt,nt,nt,
SMILES,KCNQ2 block,KCNQ2 enhance,Kir21 confirm,HEK293 ctr,others
CC(C)COc1cccc(-c2cc(C(=O)Nc3ccon3)c3ccccc3n2)c1,i,nt,nt,nt,
CC(=O)Nc1sc2c(c1C(c1ccccc1Cl)N1CCN(CCO)CC1)CCCC2 (stereo not given),i,5.3*,nt,nt,CHO-K1 Tl ctr=-36;KCNQ1 pot spec=-18;KCNQ2 pot conf=38*;Kir21 spec=-62;KCNQ2 W236L MoA=i
O=C(Nc1sc2c(c1C(=O)NCC(O)CO)CCCC2)c1ccccc1 (stereo not given),i,1.6,nt,nt,
CCCc1cc(=O)oc2c3c(cc(OCC(=O)N4CCC[C@H]4C(=O)O)c12)OC(C)(C)CC3,i,0.35,nt,nt,
Oc1ccccc1-c1n[nH]c(=S)n1Cc1ccccc1,i,3.3,nt,nt,
COc1ccc(CNC(=O)CN2C(=O)C(C)N(c3ccc(C)cc3)C2=O)cc1 (stereo not given),i,nt,nt,nt,
COC(=O)C1=C(O)/C(=C\c2ccc(OCC(=O)Nc3ccc(OC)cc3)cc2)N=C1C,i,nt,nt,nt,
CCOC(=O)Nc1c(O)ccc2oc(C)c(-c3ccccc3)c12,i,3.3,28%*,i,
CCOC(=O)c1c(N)sc2c(OCC)c(Br)ccc12,i,2.1,nt,nt,
CN1CCN(c2sc(S(C)(=O)=O)nc2S(=O)(=O)c2ccc(Cl)cc2)CC1,i,nt,nt,nt,
CCOC(=O)c1c(C)c(C(=O)NCCc2ccccc2)c(C)n1C,i,nt,nt,nt,
CC(NC(=O)C12CC3CC(CC(C3)C1)C2)c1ccc2c(c1)OCCO2 (stereo not given),i,3.9,nt,nt,
CCn1c(Sc2ccc(N)cc2Cl)nc2ccccc21,i,nt,76%*,i,
COc1cc(NC(=O)c2cc(-c3ccccc3)on2)cc(OC)c1OC,i,nt,nt,nt,
CCOC(=O)c1ccc(-c2c(-c3ccc4c(c3)OCO4)noc2C)cc1F,i,nt,nt,nt,
COc1ccc(C)cc1S(=O)(=O)NCC(c1ccc2c(c1)OCO2)N1CCOCC1 (stereo not given),i,nt,nt,nt,
CC(=O)N(CC(C)(C)CC=C(C)C)c1ccccc1,i,nt,54%*,i,
CCN(Cc1ccccc1)C(=O)C1CCN(CC2CC=CCC2)CC1 (stereo not given),i,nt,nt,nt,
